Bioassay records from PubChem.
In the library only some 3.7% were active in any assay of this set; here they are far more common.
TCR act = activators of T cell receptors. 330,000 tested, under 10 active. primary human leukocytes, anti-CD3, IL-2 HTRF, 48 h. Potency, µM (highest dose often 9.22 µM), without a hit: top-dose activation of IL-2 secretion, hits mostly activators; further: % of control where 0% means no effect
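TCR engagement came from a-CD3 beads alone, with compounds added to primary human leukocytes for 48 hr. Secreted IL-2 bridged europium cryptate- and d2-labelled anti-IL-2 antibodies, giving FRET emission at 665nm after 320nm excitation.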
WRN helicase inh = blocks human WRN helicase | Q14191 | WRN helicase unwinding, fluorescent forked duplex, kinetic | Potency, µM (titrated, usually from 114 µM), for inactives: at the highest dose activity change, negative = inhibition, most hits filed as inhibitors | actives 0.46% (n = 360,000) | AID 651768; further: potency means the concentration at half of the fitted maximal effect; on the % scale 0 is the no-effect control and ±100 the full control effect; nearly all actives have a fitted effect of over 55% in size
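Kinetic red-fluorescence monitoring (525/598 nm) tracks WRN helicase activity after 100 nM fluorophore-quencher forked duplex and 2 mM ATP are added to 20 nM enzyme pretreated 15 min at room temperature with compound.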
PI5P4Ka inh = PI5P4K alpha (human) kinase inhibition; PI5P4Kalpha enzyme, ADP-Glo luminescence, 60 min; active compounds read low; max response, %; actives 1.2% (n = 330,000); P48426; active means max response of -50% or lower; inconclusive means between -30% and -50%; inactive means -30% or higher; further: value at the top dose of about 77 µM; on the % scale 0 is the no-effect control and ±100 the full control effect
Target sequence (P48426 whole entry, looked up): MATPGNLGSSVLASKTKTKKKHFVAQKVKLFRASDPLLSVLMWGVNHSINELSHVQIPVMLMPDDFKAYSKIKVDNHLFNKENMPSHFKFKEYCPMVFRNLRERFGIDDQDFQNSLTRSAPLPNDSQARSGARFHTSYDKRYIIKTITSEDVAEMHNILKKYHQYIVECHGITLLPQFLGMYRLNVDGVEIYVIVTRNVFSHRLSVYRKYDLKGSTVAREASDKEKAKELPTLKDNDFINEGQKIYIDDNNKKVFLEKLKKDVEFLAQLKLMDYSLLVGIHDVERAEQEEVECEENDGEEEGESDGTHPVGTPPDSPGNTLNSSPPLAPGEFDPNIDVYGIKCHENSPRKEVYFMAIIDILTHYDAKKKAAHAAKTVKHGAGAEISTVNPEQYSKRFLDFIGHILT
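Controls without substrate or without enzyme flank wells where PI5P4Kalpha converts substrate using 5 microM ATP (final). Incubation lasts 60 minutes at room temperature; ADP formed is read by ADP-Glo luminescence.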
VDR inhibitor = blocks the human vitamin D receptor. Potency, µM, inactives show max response, negative = inhibition, hits mostly inhibitors. VDR-SRC2-3 peptide fluorescence polarization, 2 h. P11473. AID 504847. actives 0.93% (n = 400,000); further: potency means the concentration at half of the fitted maximal effect; on the % scale 0 is the no-effect control and ±100 the full control effect
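Fluorescence polarization assay measuring small-molecule disruption of VDR binding to the coregulator peptide SRC2-3. Compounds were pin-transferred (23 nl) into the reagent mix and incubated 2 h at room temperature before reading.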
PLK1 PBD block = PLK1 (human) polo-box domain binding inhibition; Potency, µM, for the others: max response, negative = inhibition, most hits filed as inhibitors; P53350; actives 2.8% (n = 360,000); Plk1 PBD binding of FITC phosphopeptide, fluorescence polarization; further: potency means the concentration at half of the fitted maximal effect; series mostly up to about 57 µM; on the % scale 0 is the no-effect control and ±100 the full control effect; nearly all actives have a fitted effect of over 65% in size
FEN1 inh = blocks human flap endonuclease 1; P39748; Recombinant FEN1 flap cleavage, fluorescence, 15 min; Potency, µM (titrated, usually from 114 µM), without a hit: top-dose activity change, negative = inhibition, most hits filed as inhibitors; actives 0.35% (n = 390,000); AID 588795; further: potency means the concentration at half of the fitted maximal effect; on the % scale 0 is the no-effect control and ±100 the full control effect; nearly all actives have a fitted effect of over 65% in size
Target sequence (P39748 whole entry, looked up): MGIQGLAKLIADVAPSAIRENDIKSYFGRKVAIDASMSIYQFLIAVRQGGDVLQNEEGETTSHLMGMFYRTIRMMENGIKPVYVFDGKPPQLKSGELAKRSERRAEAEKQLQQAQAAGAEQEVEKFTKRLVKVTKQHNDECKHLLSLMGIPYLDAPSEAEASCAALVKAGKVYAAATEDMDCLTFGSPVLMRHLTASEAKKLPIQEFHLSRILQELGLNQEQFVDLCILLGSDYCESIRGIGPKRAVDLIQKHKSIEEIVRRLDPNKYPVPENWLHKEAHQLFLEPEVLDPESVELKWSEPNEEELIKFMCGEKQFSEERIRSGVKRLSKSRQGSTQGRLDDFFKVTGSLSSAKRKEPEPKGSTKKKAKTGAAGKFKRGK
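FEN1 at 10 nM preincubated with compounds 15 min at room temperature, then flap DNA substrate added at 50 nM final. Signal read at 0 and 15 min; concentration-response fitted with four-parameter Hill equation.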
* = called active by the depositor; ? = inconclusive; . = not tested or not shown; [ ] = another dose, or the depositor's remark. Unless noted, the call rests on the fitted dose curve; in most records, active means well fitted curve in the direction sought with a large enough effect; inconclusive means small, poorly fitted or top-dose-only effect, or another doubt; inactive means no such curve, though single readings can be large; an effect the other way counts as inactive or inconclusive.

SMILES	TCR act	WRN helicase inh	PI5P4Ka inh	VDR inhibitor	PLK1 PBD block	FEN1 inh
COc1ccc(Br)cc1C(=O)NC(=S)Nc1ccc(Cl)c(C(=O)O)c1	-0.4%	-15.9%	-65.4*	-7.1%	11.9µM*	-4.6%
Cc1ccc(C)c(NC(=O)Cn2nnc(C(=O)NCCc3ccccc3)c2N)c1	.	.	.	-0.8%	.	-10.7%
Cc1ccc(S(=O)(=O)N2CCN(c3nc(-c4ncco4)nc4ccccc34)CC2)cc1	.	.	.	?	.	-18.7%
COc1ccc(Cl)c2sc(NC(=O)c3ccc(S(=O)(=O)N4CCOCC4)cc3)nc12	.	.	.	10.6%	.	17.5%
COc1ccc(CN2C(=O)/C(=C/c3ccncc3)SC2=S)cc1	2.7%[46.1 µM]	-35.7%	1.0	50.1µM*	?	-23.2%
CC(C)Cc1nn2c(=O)cc(COc3ccc(NC(=O)c4ccco4)cc3)nc2s1	-2.4%	-9.1%	1.2	1.8%	-8.0%	-15.7%
CN(C)S(=O)(=O)c1ccc(NCC2COc3ccccc3O2)c([N+](=O)[O-])c1 (stereo unspecified)	-4.0%[46.1 µM]	-22.7%	-9.7	?	29.9µM*	-7.7%
Cc1cccc2sc(NC(=O)C3CCCO3)nc12 (stereo unspecified)	-5.1%[46.1 µM]	-3.3%	.	-4.9%	-16.0%	-1.4%
Cc1ccccc1N1C(S)=C(C#N)C(=O)NC1c1cccs1 (stereo unspecified)	0.5%	-14.4%	-29.3	22.4µM*	?	5.0%
CCOC(=O)C1(C)CCCN(C(=O)c2ccccc2F)C1 (stereo unspecified)	.	8.4%	4.5	.	-6.3%	.
CC1CCN(S(=O)(=O)c2ccc3c(c2)oc(=O)n3CC(=O)NC(C)c2ccccc2)CC1 (stereo unspecified)	.	.	.	5.5%	.	-2.7%
CCOC(=O)N1CCN(C(=O)CCSc2ccc(Cl)cc2)CC1	-0.7%[46.1 µM]	-0.7%	.	-6.8%	-2.1%	-12.2%
Cc1ccc(CNC(=O)CCCN2C(=O)CCn3nc(-c4cn(C)c5ccccc45)cc32)cc1	.	.	.	-10.5%	.	-6.2%
Cn1ccc2c([N+](=O)[O-])cccc2c1=O	-0.9%	3.9%	-15.2	-24.0%	29.9µM*	-8.3%
CC(C)C[C@H](NC(=O)[C@H](CCCCN)NC(=O)CNC(=O)[C@H](CC(C)C)NC(=O)[C@@H](N)C(C)C)C(=O)N[C@@H](CO)C(=O)N[C@@H](CCC(N)=O)C(=O)N[C@@H](CCC(=O)O)C(=O)N[C@@H](CC(C)C)C(=O)N[C@@H](Cc1cnc[nH]1)C(=O)N[C@@H](CCCCN)C(=O)N[C@@H](CC(C)C)C(=O)N[C@@H](CCC(N)=O)C(=O)N[C@H](C(=O)N[C@@H](Cc1ccc(O)cc1)C(=O)N1CCC[C@H]1C(=O)N[C@@H](CCCNC(=N)N)C(=O)N[C@H](C(=O)N[C@@H](CC(N)=O)C(=O)N[C@H](C(=O)NCC(=O)N[C@@H](CO)C(=O)NCC(=O)N[C@H](C(=O)N1CCC[C@H]1C(N)=O)[C@@H](C)O)[C@@H](C)O)[C@@H](C)O)[C@@H](C)O	.	.	.	6.9%	.	.
Cc1ccc(C(=O)Nc2nc(-c3ccccn3)cs2)o1	0.7%	-9.7%	-23.8	1.2%	-22.5%	-1.7%
CCOc1cccc(CNc2ccc(O)cc2)c1OCc1ccc(Cl)cc1	-4.5%	?	-12.8	?	-8.3%	-23.7%
CSc1nc2sccc2c(=O)[nH]1	.	10.4%	4.0	-10.3%	2.3%	-4.2%
CCCCCCNc1ccc(/C=C/c2ccnc3ccccc23)cc1	.	.	.	.	.	-16.8%
CCOc1ccc2noc3c2c1C(=O)c1ccccc1-3	2.3%	3.3%	-0.6	-0.5%	5.3%	-6.7%
O=C(Nc1ccccc1)Nc1cccc2nsnc12	0.5%	-5.4%	1.7	0.9%	-6.4%	5.6%
COc1ccc(-c2[nH]ncc2CN2CCC(N3CCSCC3)CC2)c(F)c1	0.2%	-2.8%	-5.1	-27.1%	15µM*	-3.4%
COC(=O)c1sc2ccccc2c1N	3.3%	-7.1%	-14.6	-28.0%	26.7µM*	-7.1%
CC(=O)Nc1ccc(C(=O)Nc2nc(-c3cccnc3)cs2)cc1	0.0%	-3.8%	-26.3	?	13.4µM*	-4.0%
O=C(O)c1ccc(Nc2ccc(Cl)c(Cl)c2)c([N+](=O)[O-])c1	-1.4%	-9.3%	-52.3*	9.5%	-6.3%	12.1%
SMILES	TCR act	WRN helicase inh	PI5P4Ka inh	VDR inhibitor	PLK1 PBD block	FEN1 inh
CC(C)(CO)NCc1ccc(Br)cc1	0.8%	?	?	28.2µM*	18.9µM*	-8.6%
CCOC(=O)c1cc(-c2ccccc2)sc1NC(=O)c1ccc(OC)c(OC)c1	-3.9%[46.1 µM]	?	?	79.4µM*	4.74µM*	-3.9%
COc1ccc(-c2csc3nc(-c4cccnc4)nc(Cl)c23)cc1OC	-4.8%[46.1 µM]	-5.0%	-23.9	?	26.7µM*	-3.4%
COc1ccccc1NC(=O)CN1CCN(c2ccc(F)cc2)CC1	-1.0%	-1.4%	0.0	?	23.8µM*	9.4%
CN(Cc1ccccc1)/[N+]([O-])=N/Oc1ccc([N+](=O)[O-])cc1[N+](=O)[O-]	.	.	.	.	.	1.3%
CC(C)(Oc1ccc(Br)cc1)C(=O)Nc1cc(-c2nc3ccccc3[nH]2)ccc1Cl	.	.	.	-17.7%	.	10.6%
Cc1cccc(-n2c(O)c(C=Nc3ccccc3)c3ccccc3c2=O)n1	8.0%	-20.3%	-15.7	31.6µM*	23.8µM*	-21.2%
COc1ccc2c(c1)C(=O)[C@H](OC(=O)Nc1cc(OC)c(OC)c(OC)c1)[C@@H](c1ccc(OC)c(Br)c1)O2	.	.	.	19.2%	.	.
COc1ccc(CNC(=O)c2ccc(N3CCCC3)c(NC(=O)NCc3ccc(C)cc3)c2)cc1	.	.	.	8.1%	.	-2.7%
Cc1ccc(NC(=O)c2ccc3c(=O)n4nc(Nc5ccccc5C)sc4nc3c2)cc1C	.	.	.	6.1%	.	-1.6%
CC(/C=N/n1c(COc2ccccc2)n[nH]c1=S)=C\c1ccco1	1.1%	-8.0%	-9.9	-18.0%	21.2µM*	-3.0%
CCOC(=O)Cc1cc(=O)n2[nH]c(C)c(-c3ccccc3)c2n1	-1.4%	-11.4%[57.1 µM]	1.1	57.6%	-15.8%	-7.7%
CCCCN(CC)c1nc(N)c(C#N)c(CC#N)c1C#N	.	-11.2%	-70.9*	-9.5%	7.3%	-13.0%
O=C(O)CCN1C(=O)/C(=C\c2ccc(OCc3ccccc3)c(OCc3ccccc3)c2)SC1=S	8.3%	0.4%	0.5	-22.7%	-20.7%	3.0%
Cc1ccc2onc(CC(=O)N3CCN(c4cccc(Cl)c4)CC3)c2c1	.	.	.	0.6%	.	-4.3%
COc1cc(C(=O)N2CCC(c3nc4ccccc4o3)CC2)cc(OC)c1OC	.	.	.	5.9%	.	19.1%
CCCCN(CCCNC(=O)CN1N=C(c2ccccc2)CCC1=O)c1ccccc1	.	.	.	2.6%	.	-24.3%
